From PubChem BioAssay (Tox21) come the findings set out here.

A short description of test [1]: qHTS assay to identify small molecule agonists of the estrogen receptor alpha (ER-alpha) signaling pathway in the presence of an antagonist - cell viability counter screen (AID 1259386).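 Further: series mostly up to about 92 µM; cells exposed to compounds for 22 h at 37 °C before the viability read; nearly all actives have a fitted effect of over 30% in size.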 In short, it runs like this:
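In this counter screen, compound effects on VM7Luc4E2 viability were tested in the presence of the antagonist ICI-182,780 at 10.0nM final. Compounds were dosed at 15 concentrations, exposure lasted 22hr, and the CellTiter-Fluor signal was read.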

For test [2], the target named is Progesterone receptor (Homo sapiens) (UniProt P06401). In words: qHTS assay to identify small molecule agonists of the progesterone receptor (PR) signaling pathway (AID 1346784; calls by dose curve; further: nearly all actives have a fitted effect of over 30% in size). A digest of the protocol: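 Reporter assay, GripTite PR-UAS-bla HEK 293T cells: 16 hr exposure to DMSO-dissolved compounds at 37C, 5% CO2, in steroid-depleted (2% charcoal-stripped FBS) medium; beta-lactamase measured by FRET fluorescence.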
Sequence of Progesterone receptor (Homo sapiens) (P06401 whole entry, looked up): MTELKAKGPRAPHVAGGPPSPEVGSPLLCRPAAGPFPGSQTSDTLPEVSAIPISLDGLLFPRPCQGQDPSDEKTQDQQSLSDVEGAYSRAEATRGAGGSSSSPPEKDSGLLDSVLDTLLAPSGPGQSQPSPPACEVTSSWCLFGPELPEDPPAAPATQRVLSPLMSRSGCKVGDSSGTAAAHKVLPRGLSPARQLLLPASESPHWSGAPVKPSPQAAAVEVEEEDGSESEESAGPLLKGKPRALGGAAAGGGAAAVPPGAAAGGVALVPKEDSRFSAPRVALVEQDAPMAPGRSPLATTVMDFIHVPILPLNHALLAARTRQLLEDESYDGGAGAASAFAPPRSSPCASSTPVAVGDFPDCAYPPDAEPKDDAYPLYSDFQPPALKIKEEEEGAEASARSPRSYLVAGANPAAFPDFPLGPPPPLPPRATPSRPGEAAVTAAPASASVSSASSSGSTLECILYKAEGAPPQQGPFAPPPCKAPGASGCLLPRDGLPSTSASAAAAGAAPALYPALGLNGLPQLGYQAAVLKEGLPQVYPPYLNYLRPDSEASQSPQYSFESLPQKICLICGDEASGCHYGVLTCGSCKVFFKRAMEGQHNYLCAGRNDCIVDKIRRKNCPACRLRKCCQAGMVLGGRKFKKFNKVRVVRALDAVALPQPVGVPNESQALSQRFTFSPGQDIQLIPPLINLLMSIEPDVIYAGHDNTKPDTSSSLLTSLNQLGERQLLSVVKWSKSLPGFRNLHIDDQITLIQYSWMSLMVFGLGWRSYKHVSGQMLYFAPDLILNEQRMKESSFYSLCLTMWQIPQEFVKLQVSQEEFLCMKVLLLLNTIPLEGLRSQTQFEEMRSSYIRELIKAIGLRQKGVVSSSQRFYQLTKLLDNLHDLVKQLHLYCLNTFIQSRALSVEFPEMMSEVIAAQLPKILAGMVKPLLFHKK

Test [3] is described as follows: qHTS assay to identify small molecule antagonists of the progesterone receptor (PR) signaling pathway - cell viability counter screen (AID 1346798). Further: series mostly up to about 92 µM; nearly all actives have a fitted effect of over 50% in size. A digest of the protocol:
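In the same plates used for the beta-lactamase readout, cell viability of compound- and R5020-treated PR-UAS-bla HEK293T cells (16 hr, 37C) was assessed by CellTiter-Glo luminescence.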

Test [4] is described as follows: qHTS assay to identify small molecule antagonists of the TGF-beta/Smad signaling pathway - cell viability counter screen (AID 1346824). Further: nearly all actives have a fitted effect of over 50% in size. In short, it runs like this:
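SBE-bla HEK 293T cells, incubated overnight, then compound plus 0.25 ng/mL TGF-beta1 (stock added) for 5 hr at 37 C. Viability was read in the same wells by CellTiter-Glo luminescence after 30 min at room temperature.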

Test [5] is described as follows: qHTS assay to identify small molecule agonists of the TGF-beta/Smad signaling pathway - cell viability counter screen (AID 1346829). Further: top concentration of the series differs between compounds; nearly all actives have a fitted effect of over 45% in size. In short, it runs like this: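 In parallel with the Smad reporter read, viability of HEK 293T cells stably carrying SBE-bla is quantified by ATP luminescence following 5 hr compound treatment.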
Test [6] is described as follows: qHTS assay to identify small molecule agonists of the TGF-beta/Smad signaling pathway (AID 1346859; active means well fitted activation curve with a large enough effect in the signal ratio in the repeat runs, not every such curve was filed as active; the % refers to the signal ratio; further: series mostly up to about 77 µM). A digest of the protocol:
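Screening used HEK 293T SBE-bla cells at 4,000/well. Test agents: 5 hr, 37 C. Detection: FRET substrate, 2 hr RT, then excitation 405 nm with emissions at 460 and 530 nm.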

Test [7] is described as follows: Human pregnane X receptor (PXR) small molecule agonists, qHTS cell viability counter screen (AID 1346977). Further: nearly all actives have a fitted effect of over 50% in size. A digest of the protocol: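 In each well, the PXR reporter HepG2 line was checked for viability: CellTiter-Fluor reagent added 23hr post-dosing, fluorescence read after 1hr incubation at 37C.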
The nature of test [8]: Caspase-3/7 induction in HepG2 cells by small molecules, qHTS assay (AID 1346978). Further: nearly all actives have a fitted effect of over 15% in size. In short, it runs like this: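 Wild-type HepG2 cells, 2,000/well, settled 5 hr at 37 C and 5% CO2, then compound-treated for 17 hr; caspase-3/7 activity read by luminescent Caspase-Glo 3/7 after 30 min at room temperature.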
Test [9] in a line: Caspase-3/7 induction in CHO-K1 cells by small molecules, qHTS cell viability counter screen (AID 1346979). Further: nearly all actives have a fitted effect of over 35% in size. A digest of the protocol: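 Following a 5hr settling period, CHO-K1 cells at 1,500 per well received DMSO-dissolved compounds. Cell viability was quantified 16hr later by CellTiter-Fluor fluorescence, measured after 1hr with reagent at 37C.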
Test [10] can be described thus: Caspase-3/7 induction in HepG2 cells by small molecules, qHTS cell viability counter screen (AID 1346981). Further: series mostly up to about 92 µM; nearly all actives have a fitted effect of over 30% in size. A digest of the protocol:
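In this quantitative HTS counter screen, compounds delivered in DMSO were left on unmodified HepG2 cells for 16 hr at 37 C. Viability was then determined fluorometrically with CellTiter-Fluor, in parallel with caspase-3/7 induction in the same wells.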

In test [11] the target is Nuclear receptor subfamily 1 group I member 2 (Homo sapiens) (UniProt O75469). In words: Human pregnane X receptor (PXR) small molecule agonists, qHTS assay (AID 1346982). Further: nearly all actives have a fitted effect of over 35% in size. Further: potency means the concentration at half of the fitted maximal effect. A digest of the protocol:
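Reporter HepG2 cells expressing PXR-Luc are cultured in charcoal-stripped FBS (5%), treated with compounds for 24 hr at 37 C, and assayed by ONE-Glo luminescence after 30 min at room temperature.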

Test [12] addresses Acetylcholinesterase (Homo sapiens) (UniProt P22303). In words: Acetylcholinesterase (AChE) small molecule antagonists: colormetric cell-based qHTS assay (AID 1347395; calls by dose curve; further: nearly all actives have a fitted effect of over 30% in size; further: potency means the concentration at half of the fitted maximal effect). In short, it runs like this:
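After overnight attachment at 37 C, SH-SY5Y cells get 30 min compound exposure; detection cocktail (acetylthiocholine, DTNB) then incubates 90 min at 37 C, and absorbance reflects AChE-generated thiocholine.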

In test [13] the target is Progesterone receptor (Homo sapiens) (UniProt P06401). In words: qHTS assay to identify small molecule antagonists of the progesterone receptor (PR) signaling pathway (AID 1346795; active means well fitted inhibition curve with a large enough effect in the signal ratio in the repeat runs, not every such curve was filed as active; the % refers to the signal ratio). In short, it runs like this: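 Stimulus R5020 at 1 nM final; cells HEK293T PR-UAS-bla; medium with 2% charcoal-stripped FBS; compound exposure 16 hr at 37C, 5% CO2; detection by FRET beta-lactamase substrate, 2 hr, room temperature.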

Test [14] can be described thus: qHTS assay to identify small molecule agonists of the progesterone receptor (PR) signaling pathway - cell viability counter screen (AID 1346799; calls by dose curve; further: nearly all actives have a fitted effect of over 45% in size). In short, it runs like this: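 Multiplexed viability read: CellTiter-Glo luminescence, 30 min RT, following LiveBLAzer FRET measurement on PR-UAS-bla HEK293T cells exposed to compounds 16 hr.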
For test [15], the target named is Thyrotropin-releasing hormone receptor (Homo sapiens) (UniProt P34981). Nature of the test: qHTS assay to identify small molecule antagonists of the thyrotropin-releasing hormone receptor (TRHR) signaling pathway (AID 1346877; active means well fitted inhibition curve with a large enough effect in the repeat runs, not every such curve was filed as active; further: series mostly up to about 51 µM). A digest of the protocol:
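Kinetic fluorescence (3 min, 1 s resolution) following stimulation with TRH at 1 nM final; HEK293 cells bearing human TRHR; 5 min compound preincubation at RT; concentration-response over 15 points, triplicates.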

For test [16] the target is unchanged. Nature of the test: qHTS assay to identify small molecule agonists of the thyrotropin-releasing hormone receptor (TRHR) signaling pathway (AID 1346891; calls by dose curve; further: series mostly up to about 58 µM). A digest of the protocol: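 Readout was intracellular calcium fluorescence in TRHR-Hek293 cells. Cells were incubated 18 h, dye-loaded 2 h at 37 °C, and treated with compound in agonist mode.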
Test [17] in a line: Caspase-3/7 induction in CHO-K1 cells by small molecules, qHTS assay (AID 1346980). Further: nearly all actives have a fitted effect of over 15% in size. In short, it runs like this:
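Wild-type CHO-K1 cells exposed to compounds for 17hr at 37 C, 5% CO2. Caspase-3/7 activity then measured by Caspase-Glo 3/7 luminescence after 30min at room temperature.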

Unmarked numbers belong to inactive results. Records with an inconclusive call do not appear. Calls of active or inactive are those of the source. Unless noted, the call rests on the fitted dose curve; in most records, active means well fitted curve in the direction sought with a large enough effect in the repeat runs; inconclusive means weak or mixed curves; inactive means no such curve, though single readings can be large; an effect the other way counts as inactive or inconclusive.

Sequence of Nuclear receptor subfamily 1 group I member 2 (Homo sapiens) (O75469 whole entry, looked up): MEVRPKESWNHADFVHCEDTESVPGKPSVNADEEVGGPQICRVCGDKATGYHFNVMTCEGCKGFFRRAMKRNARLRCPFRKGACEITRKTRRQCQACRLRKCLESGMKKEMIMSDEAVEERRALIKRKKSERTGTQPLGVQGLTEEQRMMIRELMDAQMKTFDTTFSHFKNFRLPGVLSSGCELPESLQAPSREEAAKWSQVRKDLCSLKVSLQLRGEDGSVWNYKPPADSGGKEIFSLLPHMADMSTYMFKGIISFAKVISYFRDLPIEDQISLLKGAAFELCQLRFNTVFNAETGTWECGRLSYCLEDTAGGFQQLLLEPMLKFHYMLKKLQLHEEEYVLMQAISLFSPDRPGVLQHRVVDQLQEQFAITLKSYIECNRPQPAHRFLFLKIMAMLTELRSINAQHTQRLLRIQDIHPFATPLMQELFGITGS
Sequence of Thyrotropin-releasing hormone receptor (Homo sapiens) (P34981 whole entry, looked up): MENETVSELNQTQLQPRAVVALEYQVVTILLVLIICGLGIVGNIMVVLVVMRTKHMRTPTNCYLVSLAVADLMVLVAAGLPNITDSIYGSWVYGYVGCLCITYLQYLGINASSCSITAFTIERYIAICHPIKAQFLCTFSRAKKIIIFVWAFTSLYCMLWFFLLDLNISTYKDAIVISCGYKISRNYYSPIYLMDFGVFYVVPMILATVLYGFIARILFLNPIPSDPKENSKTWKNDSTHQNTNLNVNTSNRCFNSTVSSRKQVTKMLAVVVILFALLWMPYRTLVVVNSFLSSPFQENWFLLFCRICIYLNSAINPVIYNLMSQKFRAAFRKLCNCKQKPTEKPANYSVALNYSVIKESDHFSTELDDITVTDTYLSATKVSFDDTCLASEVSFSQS
Sequence of Acetylcholinesterase (Homo sapiens) (P22303 whole entry, looked up): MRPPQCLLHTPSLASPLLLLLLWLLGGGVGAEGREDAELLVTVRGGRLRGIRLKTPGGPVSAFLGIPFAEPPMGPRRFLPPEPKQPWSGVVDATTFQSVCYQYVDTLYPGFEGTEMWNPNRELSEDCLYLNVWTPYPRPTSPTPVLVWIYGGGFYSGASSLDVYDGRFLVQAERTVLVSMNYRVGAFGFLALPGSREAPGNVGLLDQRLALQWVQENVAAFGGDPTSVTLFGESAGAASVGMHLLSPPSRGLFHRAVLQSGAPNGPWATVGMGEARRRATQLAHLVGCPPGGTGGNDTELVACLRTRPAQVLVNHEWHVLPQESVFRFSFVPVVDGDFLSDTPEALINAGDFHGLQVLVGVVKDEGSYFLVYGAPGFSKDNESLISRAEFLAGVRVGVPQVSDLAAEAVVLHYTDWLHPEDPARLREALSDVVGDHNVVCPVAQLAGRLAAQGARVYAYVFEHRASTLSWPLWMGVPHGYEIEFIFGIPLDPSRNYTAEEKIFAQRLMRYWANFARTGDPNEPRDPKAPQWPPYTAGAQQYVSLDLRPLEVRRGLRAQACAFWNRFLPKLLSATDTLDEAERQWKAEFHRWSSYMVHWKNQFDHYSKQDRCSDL

Regarding `Oc1ccc(Cc2ccc(O)cc2)cc1`, the Potency result in test [1], in test [2], in test [3], in test [5], in test [7] and in [9] was “inactive” throughout. The Potency result in test [10] and in test [12] was “inactive” in each case. Further, the call in test [4], in test [6] and in [8] was inactive. Further, the Potency in test [11] is 54.9 µM (active).
Regarding `C=C(Cl)CCl`, the Potency entry in [2], in test [13], in test [3], in test [14], in [5] and in test [15] was “inactive” each time. The Potency entry in test [7], in test [9], in test [10], in test [11] and in test [12] was “inactive” throughout. For the same compound, the compound was classed as inactive in [4], in test [6], in test [16], in test [8] and in test [17].
`BrCc1ccc(Br)cc1`: the Potency entry in test [1], in [2], in test [14], in test [5], in test [15] and in test [7] was “inactive” each time. In addition, the Potency entry in [10] was “inactive”. For the same compound, the outcome in test [4], in test [6], in test [16], in test [8] and in [17] was inactive. In test [12], the Potency is 71 µM (active).
With `COc1cc(CCN)cc(OC)c1OC`, the Potency entry in test [1], in test [2], in test [3], in test [7], in test [11] and in [12] was “inactive” throughout. The call in test [4], in [6], in test [8] and in test [17] was inactive.
Consider `O=C(O)C(Cl)Br` (stereo not given), for which the Potency entry in [2], in [13], in test [3], in test [14], in test [5] and in test [15] was “inactive” in each case. Further, the Potency entry in test [7], in [9] and in test [12] was “inactive” each time. For the same compound, the compound was classed as inactive in [4], in [6], in test [16], in test [8] and in test [17].
With `CNC(=O)O/N=C(/CSC)C(C)(C)C`, the Potency result in test [1], in test [3], in [14], in [5], in [15] and in test [7] was “inactive” throughout. For the same compound, in test [10], the Potency entry is “inactive”. The compound was called inactive in test [4], in [6], in test [16], in test [8] and in [17]. For the same compound, the Potency in [12] is 1.59 µM (active).
Turning to `C[N+]1(C)CCCCC1`, the Potency entry in [1], in test [13], in test [3], in test [5], in [15] and in test [7] was “inactive” in each case. Moreover, the Potency entry in test [9], in test [10] and in [11] was “inactive” throughout. Moreover, the call in test [4], in test [6], in [16], in test [8] and in [17] was inactive.
With `COc1ccc2c(C(=O)c3ccc(Cl)cc3)c(C)n(CC(=O)O)c2c1`, the Potency entry in [2], in [13], in [3], in test [5], in test [15] and in test [7] was “inactive” each time. For the same compound, the Potency entry in test [9], in [10] and in [11] was “inactive” in each case. In addition, the result in test [4], in [6], in test [16], in test [8] and in test [17] was inactive.
As to `N#CN=C1SCCN1Cc1ccc(Cl)nc1`, the Potency entry in test [2], in test [13], in test [3], in test [15], in test [7] and in test [10] was “inactive” each time. Moreover, the call in test [4], in test [6], in test [16], in test [8] and in test [17] was inactive. The Potency in [12] is 35.6 µM (active).
Turning to `C#CC(C)(C)O`, the Potency entry in [2], in test [13], in test [3], in test [5], in test [7] and in test [9] was “inactive” each time. For the same compound, the Potency result in test [10] and in test [12] was “inactive” throughout. Moreover, the compound was classed as inactive in test [4], in test [6], in test [8] and in [17].
